Screens: PubChem BioAssay, National Center for Advancing Translational Sciences (NCATS)
ELG1 repair inh: blocks ELG1-dependent DNA repair in HEK293T cells; AID 504467; HEK293T ELG1-luciferase reporter, luminescence, 16 h; DNA damage induced by 5-fluorouridine; Potency, µM (top dose mostly 46.1 µM), for the others: at the highest dose activity change, negative = inhibition, hits mostly inhibitors; 330,000 tested, 2.3% active; also: potency is read from the fitted curve at half-maximal effect; nearly all actives have a fitted effect of over 55% in size
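Overnight (16 hr) co-exposure of 2,000 cells/well to 5-fluorouridine and compound at 37 °C preceded detection. Luciferase was quantified via ONE-Glo luminescence; loss of signal denotes inhibition.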
VP16 counter: counter-screen for ROR gamma inhibitors: Gal4-VP16 reporter; Drosophila S2 Gal4-VP16 UAS-luciferase, luminescence, 20 h; Potency, µM (top dose mostly 53.6 µM), without a hit: at the top dose activity, negative = inhibition, actives largely listed as inhibitors; 310,000 tested, 3.5% active; AID 2546;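 also: Gal4-VP16 expression switched on by copper sulfate through the metallothionein promoter; potency is read from the fitted curve at half-maximal effect; nearly all actives have a fitted effect of over 50% in size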
RORgamma inh: blocks mouse ROR gamma transcriptional activity; Drosophila S2 Gal4-RORgamma UAS-luciferase reporter, 20 h; Potency, µM (top dose mostly 53.6 µM), without a hit: at the highest dose activity change, negative = inhibition, most hits filed as inhibitors; P51450; AID 2551; 310,000 tested, 5.4% active; also: potency is read from the fitted curve at half-maximal effect; nearly all actives have a fitted effect of over 60% in size
Target sequence (P51450 whole entry, looked up, the tested form may be a part): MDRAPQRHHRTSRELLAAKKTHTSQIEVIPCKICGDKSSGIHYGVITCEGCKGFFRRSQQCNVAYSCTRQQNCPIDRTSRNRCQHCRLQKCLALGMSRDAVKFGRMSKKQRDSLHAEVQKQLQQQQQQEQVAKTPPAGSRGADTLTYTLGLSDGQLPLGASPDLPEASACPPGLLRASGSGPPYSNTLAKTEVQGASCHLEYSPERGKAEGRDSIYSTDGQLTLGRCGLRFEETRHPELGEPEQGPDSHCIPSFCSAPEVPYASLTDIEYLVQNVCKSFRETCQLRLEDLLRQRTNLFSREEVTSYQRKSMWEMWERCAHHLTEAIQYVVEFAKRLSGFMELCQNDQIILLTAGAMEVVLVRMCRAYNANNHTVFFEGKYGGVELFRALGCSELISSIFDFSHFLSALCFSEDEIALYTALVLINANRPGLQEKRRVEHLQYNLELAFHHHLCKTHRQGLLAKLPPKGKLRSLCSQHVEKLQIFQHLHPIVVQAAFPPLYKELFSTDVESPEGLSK
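Drosophila S2 cells stably expressing Gal4-DBD/mouse RORγ fusion under metallothionein promoter plus UAS-luciferase; compound 1 h, then 700 uM CuSO4 induction for 20 h at ambient temperature; inhibition read as reduced luminescence.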
IL1B secr inh: inhibitors of inflammasome signaling (IL-1 beta secretion). AID 743279. activity change, % at 57.5 µM. THP-1 LPS/ATP IL-1B secretion, AlphaLISA, 16 h; stronger effect = lower value. 360,000 tested, 4.7% active; in the data active = activity change below about -50%; inconclusive = mostly about -30% to -49%
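Secreted IL-1B measured by AlphaLISA bead assay after 16 h compound exposure of THP-1 cells; compounds (final up to 57.5 uM) added 1 h before LPS (250 ng/mL) and ATP (1.25 mM) stimulation; lower signal means less secretion.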
TDP1 cell noCPT: qHTS for Inhibitors of human tyrosyl-DNA phosphodiesterase 1 (TDP1): qHTS in cells in absence of CPT; Potency, µM (highest dose often 46.2 µM), for inactives: top-dose activity change, negative = growth inhibition, most hits filed as inhibitors; DT40 Tdp1-/- hTDP1 cells, no CPT, ATP luminescence, 48 h; AID 686978, 2013; 420,000 tested, 15% active; also: potency is read from the fitted curve at half-maximal effect; nearly all actives have a fitted effect of over 55% in size
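Chicken DT40 Tdp1-/- cells complemented with human TDP1, screened without camptothecin (DMSO vehicle only), 400 cells/well. Compounds pin-transferred, cells incubated at 37 °C for at least 48 hr. Growth read as ATP-dependent luminescence (CellTiter-Glo, 30 min at RT).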
TDP1 cell CPT: DT40-hTDP1 cell growth loss with CPT. 420,000 tested, 12% active. chicken DT40 Tdp1-/-;hTDP1 cells + 20 nM CPT, ATP luminescence, 48 h. Potency, µM (series often up to 46.2 µM), for inactives: at the highest dose activity change, negative = growth inhibition, usual class: inhibitors. AID 686979; also: potency is read from the fitted curve at half-maximal effect; nearly all actives have a fitted effect of over 55% in size
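Chicken DT40 Tdp1-/- cells stably complemented with human TDP1 were seeded at 400 cells/well in medium containing 20 nM camptothecin, exposed to pin-transferred compounds, and grown at 37 °C for at least 48 hr. Viability was read as ATP luminescence.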
The depositor's hits bear a star; u = inconclusive; x = no result shown. Rows were chosen to be rich in hits. Some 21% of all compounds tested hit in one or more screens of this group. Unless noted, calls follow the shape of the dose curve; as a rule, active = well fitted curve in the direction sought with a large enough effect; inconclusive = small, poorly fitted or top-dose-only effect, or another doubt; inactive = no such curve, though single readings can be large; an effect the other way counts as inactive or inconclusive. % is scaled to controls: 0 for no effect and ±100 for the full control effect.

SMILES	ELG1 repair inh	VP16 counter	RORgamma inh	IL1B secr inh	TDP1 cell noCPT	TDP1 cell CPT
COc1ccccc1CNc1ncnc2cc(OC)c(OC)cc12	u	-2%	16%	-20	23µM*	21µM*
O=c1c(-c2ccccc2)nc2cnc(N3CCNCC3)nc2n1Cc1ccc(F)cc1	x	-22%	-13%	x	u	u
Cc1noc(C)c1NC(=O)Nc1cccc2c1O[C@H](CN(C)S(=O)(=O)c1cccs1)[C@@H](C)CN([C@H](C)CO)C2=O	19%	x	x	-8	-2%	-17%
COc1cc(-c2n[nH]c(=S)n2C(C)c2ccccc2)cc(OC)c1OC (stereo unspecified)	0%	13µM*	u	21	-24%	u
Cc1nn(Cc2ccc(Br)cc2)c(C)c1NC(=O)c1nn(C)cc1Cl	-22%	-4%	26%	-18	18µM*	u
O=C1c2ccccc2CN1CCNC(=S)NC1CCCCC1	u	-25%	18µM*	-1	-1%	0%
COc1ccc(-c2cc(C(F)(F)F)nc(-n3nc(C(F)(F)F)cc3C)n2)cc1	x	x	x	x	13µM*	15µM*
COC(=O)CCc1c(C)c(C(=O)c2ccc(F)cc2)c2ccccn12	-13%	-5%	17%	-11	-6%	6%
CC1(C)S[C@@H]2C(C(=O)O)NC(=O)N2C1C(=O)O (stereo partly specified)	x	x	x	x	-6%	2%
O=C(Nc1ccc(S(=O)(=O)N2CCCC2)cc1)C1COc2ccccc2O1 (stereo unspecified)	7%	6%	24%	4	u	u
COc1cc(C(=O)NC2CCN(C)CC2)ccc1Nc1ncc2c(n1)N(Cc1ccccc1)CCC(=O)N2C	x	x	x	55	5.2µM*	3.7µM*
CCC1NC(=S)NC(C)=C1C(=O)c1ccccc1 (stereo unspecified)	9%	-21%	10µM*	-14	2%	0%
CCCOc1ccc(F)cc1-c1cc(C(=O)Nc2ccc(C)c(NS(C)(=O)=O)c2)[nH]n1	x	x	x	-11	23µM*	16µM*
CC1CCN(S(=O)(=O)c2ccc3ccccc3c2)CC1	0%	10%	u	-5	-14%	-2%
C/C(=N\Nc1ccc(C(=O)O)cc1)c1nc2ccccc2n1C	u	-24%	-2%	x	x	x
Cc1ccc(Cn2c(=O)c3cccnc3n(CC(=O)Nc3cc(Cl)ccc3C)c2=O)cc1	x	x	x	x	u	-22%
O=C(C(=O)N1CCC(Cc2ccccc2)CC1)c1ccccc1	x	x	x	11	16µM*	u
COC(=O)c1cc(C)nc2c1C(=O)C(=O)C=C2N1CCOCC1	5.2µM*	x	x	-100*	1µM*	3.3µM*
NC(CO)c1csc(NC(=O)Nc2ccccc2Cc2ccccc2)n1 (stereo unspecified)	x	x	x	-13	u	u
Cc1noc(C)c1-c1ccc2ncnc(NCc3ccc4c(c3)OCO4)c2c1	x	-4%	-2%	x	x	x
COc1ccc(N2CC(NC(=O)COc3ccc(F)cc3)CC2=O)cc1OC (stereo unspecified)	x	x	x	x	-14%	-7%
